High-throughput results (PubChem BioAssay)
KCNQ2 inh: rat KCNQ2 potassium channel inhibitors, primary screen, cell-based, CHO-K1, FluxOR thallium flux, B-score; B-score at 10 µM; hit rate 1.1% among 310,000; 20 min; hits give low values;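 active means fluorescence ratio B-score at most minus 3 library SDs, with starting brightness B-score within 2 library SDs, cut at about -5.5 in these data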
KCNQ2 pot: potentiators of rat KCNQ2 potassium channel; CHO-K1 KCNQ2, FluxOR thallium flux fluorescence; hits give high values; B-score at 10 µM; hit rate 0.54% among 310,000; AID 2239, 2010;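 active means fluorescence ratio B-score at least 3 SD of library B-scores, with initial fluorescence B-score within 3 of them, cut at about 5.3 in these data; same plate scores as AID 2156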;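 further: B-score of peak minus minimum over baseline fluorescence ratio after K+ and Tl+ stimulus; positive B-score means potentiation of KCNQ2 with more thallium influx and brighter signal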
Kir21 confirm: mouse Kir2.1 channel blockers, retest, confirmation, cell-based, FluxOR thallium flux, duplicate; shares compounds with KCNQ2 pot; Kir2.1-expressing cells, FluxOR thallium flux fluorescence; hits give low values; Tl flux remaining, % of negative control (hits give low values), % at 10 µM; hit rate 41% among 2,300;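 active means Primary-screen hit whose thallium flux fell at least 3 control SD below untreated wells in both duplicates, with normal baseline fluorescence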;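 further: 0% = blank wells without stimulus and 100% = stimulated no-compound controls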
Target sequence (P35561 whole entry, looked up): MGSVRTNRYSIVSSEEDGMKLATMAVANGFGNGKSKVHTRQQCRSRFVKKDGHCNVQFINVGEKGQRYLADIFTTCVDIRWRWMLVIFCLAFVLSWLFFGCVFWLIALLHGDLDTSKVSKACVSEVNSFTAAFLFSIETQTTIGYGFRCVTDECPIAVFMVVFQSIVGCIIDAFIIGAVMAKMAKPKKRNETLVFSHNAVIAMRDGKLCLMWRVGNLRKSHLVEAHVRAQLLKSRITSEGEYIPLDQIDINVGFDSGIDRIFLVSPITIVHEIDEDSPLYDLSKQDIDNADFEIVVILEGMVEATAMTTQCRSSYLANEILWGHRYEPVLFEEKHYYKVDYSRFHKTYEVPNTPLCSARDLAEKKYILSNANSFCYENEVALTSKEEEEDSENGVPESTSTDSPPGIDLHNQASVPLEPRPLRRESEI
HEK293 ctr: alters thallium flux in parental HEK293 cells, Kir2.1 counter-screen; shares compounds with KCNQ2 pot; FluxOR thallium flux fluorescence; 0% = unstimulated blank wells; FluxOR signal as % of negative control (100 = no effect), % at 10 µM; hit rate 19% among 2,300;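 active means dye signal at least 3 control SD above or below untreated wells in both duplicates, raw fluorescence within 3, either direction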;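 further: percent is based on the flux ratio of peak minus minimum fluorescence over baseline F0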
CHO-K1 ctr: nonspecific thallium flux increase in parental CHO-K1, confirmation, counter-screen for KCNQ2 potentiator project, cell-based, FluxOR thallium flux, duplicate; shares compounds with KCNQ2 pot; parental CHO-K1 cells, FluxOR thallium flux fluorescence; zero = vehicle mean+3SD, 100% = vehicle-minus-blank window; activity increase over 3SD of controls, % at 10 µM; hit rate 43% among 1,200;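 active means signal rise of at least 3 SD above the untreated control mean, in both duplicate wells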;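 further: counter screen of KCNQ2 potentiator hits so any rise reflects channel-independent effects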
KCNQ1 sel pot: human KCNQ1 channel potentiation off-target, confirmation, selectivity assay for KCNQ2 potentiator project, cell-based, CHO, FluxOR thallium flux | shares compounds with KCNQ2 pot | CHO KCNQ1 stable, FluxOR thallium flux fluorescence; beyond 3SD, as % of vehicle-control signal | activation over 3SD threshold, % at 10 µM | hit rate 28% among 1,200;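 active means fluorescence ratio rise of at least 3 SD of vehicle wells above their mean, in both replicate wells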;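 further: 0% = vehicle mean plus 3 SD and 100% = vehicle minus unstimulated blank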
KCNQ2 pot confirm: rat KCNQ2 channel potentiators, confirmation, cell-based, CHO, FluxOR thallium flux, duplicate | hit rate 68% among 1,200 | shares compounds with KCNQ2 pot | AID 2287, 2010 | potentiation, less the hit threshold, % at 10 µM | CHO-KCNQ2 cells, FluxOR thallium flux fluorescence;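 active means fluorescence ratio rising 3 SD or more over the vehicle control mean in both replicates, plus primary screen hit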;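 further: peak minus minimum thallium fluorescence divided by baseline after K/Tl stimulus; 0% = vehicle mean plus 3 SD and 100% = vehicle minus unstimulated blank difference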
Kir21 spec: mouse Kir2.1 channel activation off-target, confirmation, selectivity assay for KCNQ2 potentiator project, cell-based, HEK293, FluxOR thallium flux; hit rate 2% among 1,200; AID 2345, 2010; activity over 3SD threshold, % at 10 µM; HEK293 Kir2.1, FluxOR thallium flux fluorescence; shares compounds with KCNQ2 pot;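 active means fluorescence ratio rise of at least 3 SD above the vehicle-control mean, seen in both replicates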;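 further: 0% = vehicle mean plus 3 SD and 100% = vehicle minus no-stimulus blank window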
KCNQ2 W236L MoA: potentiators of retigabine-insensitive KCNQ2 W236L, mechanism study for KCNQ2 potentiator project, cell-based, rat KCNQ2 W236L, CHO, automated patch clamp; current increase over 3SD of negative controls (%), hits give high values, % at 25 µM; automated patch clamp current; AID 2558, 2010; hit rate 10% among 940; shares compounds with KCNQ2 pot;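 active means current increase at least 3 SD of the untreated controls above them in both duplicate recordings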
* marks the source's active call; other numbers are inactive results; i = inactive; . = no result shown. In the library only some 1.6% were active in any assay of this set; here they are far more common.

SMILES	KCNQ2 inh	KCNQ2 pot	Kir21 confirm	HEK293 ctr	others
CCNC(=S)N1CCC(Cc2ccccc2)CC1	i	.	.	.
COc1ccc(OC)c(NC(=O)CCS(=O)(=O)c2cc3c(cc2C)NC(=O)CO3)c1	i	0.13	.	.
COc1ccccc1OCC(=O)N1CCCC(Nc2ccc(C)c(C)c2)C1 (configuration not stated)	i	.	.	.
O=[N+]([O-])c1ccc(O)c2cccnc12	i	1	.	.
Cc1nn(-c2ccccc2)c(Cl)c1/C=C1\SC(=S)N(CCCCCC(=O)O)C1=O	i	1.5	.	.
CCCn1ncc(CN2CCC(n3nccc3NC(=O)c3ccccc3Cl)CC2)c1C	i	0.06	.	.
COc1cc(/C=C/c2ccc3cccc(O)c3n2)cc(OC)c1OC	i	5.3*	i	i	CHO-K1 ctr=8.5*;KCNQ1 sel pot=0.7*;KCNQ2 pot confirm=-11;Kir21 spec=-25
NC(=O)C(c1ccccc1)c1ncc(C(F)(F)F)cc1Cl (configuration not stated)	i	3.1	.	.
O=C(CN1C(=O)C2CC=CCC2C1=O)Nc1ccc(S(=O)(=O)Nc2ncccn2)cc1 (configuration not stated)	i	.	.	.
COc1cc(NC(=O)COC(=O)CSc2ccccc2F)c(C)cc1[N+](=O)[O-]	i	1.6	.	.
CNC(=O)c1cc(Cl)c(OC)c(OC)c1	i	.	.	.
CCOC(=O)NC(=S)Nc1ccc(C(C)(C)C)cc1	i	10*	i	i	CHO-K1 ctr=-11;KCNQ1 sel pot=-13;KCNQ2 pot confirm=26*;Kir21 spec=-37;KCNQ2 W236L MoA=i
COc1ccc(CC(=O)OCC(=O)NCc2ccco2)cc1	i	0.44	.	.
COc1ccc2oc(C(=O)OCC(=O)N3C(C)CCCC3C)c(C)c2c1 (configuration not stated)	i	.	.	.
CO/N=C(/CS(=O)Cc1ccccc1Cl)c1ccc(Cl)cc1Cl (configuration not stated)	i	.	.	.
CCOc1ccc(C(C)NC(=O)c2cccs2)cc1OCC (configuration not stated)	i	0.05	.	.
CC1(C)CC(=O)C=C(NC2=CC3OC(c4ccccc4)OCC3OC2=O)C1 (configuration not stated)	i	.	.	.
Cc1c(Cl)cccc1Nc1nc(NCCO)c2ccccc2n1	i	.	35%*	i
C=CCN(c1nc(C)cc(OC)n1)S(=O)(=O)c1ccccc1	i	.	55%*	72%*
Cc1cc(C)c(S(=O)(=O)N(C)CC(=O)NCc2ccccn2)c(C)c1	i	.	.	.
COC(=O)c1ccc(COC(=O)CNC(=O)CNC(=O)c2ccc(C)cc2)cc1	i	0.27	.	.
O=C(NNc1ccc([N+](=O)[O-])cc1)C1CC2CCCC(C1)C2=O (configuration not stated)	i	0.7	.	.
CC(=O)/C(C#N)=C1\NC(=O)C(Cc2ccc(C)c(C)c2)S1 (configuration not stated)	i	7.2*	i	i	CHO-K1 ctr=3.5*;KCNQ1 sel pot=-20;KCNQ2 pot confirm=-86;Kir21 spec=-29
O=C(c1cc(C(=O)N2CCOCC2)c2nc3ccccc3n2c1)c1ccccc1O	i	.	.	.
Fc1ccc(CN2CCCN(Cc3nc(-c4ccc5c(c4)OCO5)no3)CC2)cc1	i	.	44%*	i
COc1cc(NS(=O)(=O)N2CCCC2)cc(OC)c1OC	i	.	.	.
O=C(Nc1ccc(Oc2cccc3ccccc23)cc1)c1ccco1	i	6.4*	i	i	CHO-K1 ctr=-7;KCNQ1 sel pot=-18;KCNQ2 pot confirm=-10;Kir21 spec=-37;KCNQ2 W236L MoA=i
